Bioassay records as filed in PubChem.
TDP1 cell CPT: qHTS for Inhibitors of human tyrosyl-DNA phosphodiesterase 1 (TDP1): qHTS in cells in presence of CPT; chicken DT40 Tdp1-/-;hTDP1 cells + 20 nM CPT, ATP luminescence, 48 h; Potency, µM (top dose mostly 46.2 µM), for the others: top-dose activity change, negative = growth inhibition, most hits filed as inhibitors; 420,000 tested, 12% active; note: potency is the fitted concentration of half-maximal effect; nearly all actives have a fitted effect of over 55% in size
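Chicken DT40 Tdp1-/- cells complemented with human TDP1, 400 cells/well, exposed to compounds plus 20 nM camptothecin for at least 48 h at 37 C; viability read as ATP content by CellTiter-Glo luminescence.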
Six1-Eya2 inh: qHTS Assay for Inhibitors of the Six1/Eya2 Interaction; Homeobox protein SIX1 (Homo sapiens) + Protein phosphatase EYA2 (Homo sapiens), …; AlphaScreen GST-Six1/His-Eya2 binding, biochemical; stronger effect = lower value; activity change, % (no concentration beside the values); 360,000 tested, 0.56% active; AID 651725, 2012; in the data active = activity change below about -65%; inconclusive = mostly about -30% to -63%
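GST-Six1 + His-Eya2 (5X stock: 250/500 nM); Tris pH 8.0, 300 mM NaCl, 0.05% BSA, 0.02% Tween 20; GSH donor/Ni acceptor beads; 1 h 37 °C dark; AlphaScreen readout.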
IL-1B inflam inh: qHTS for Inhibitors of Inflammasome Signaling: IL-1-beta AlphaLISA Primary Screen. THP-1 LPS/ATP IL-1B secretion, AlphaLISA, 16 h; stronger effect = lower value. activity change, % at 57.5 µM. 360,000 tested, 4.7% active. AID 743279, 2014; in the data active = activity change below about -50%; inconclusive = mostly about -30% to -49%
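THP-1 cells pretreated 1 hr with compounds (up to 57.5 uM final), then stimulated with LPS (250 ng/mL final) plus ATP (1.25 mM final); secreted IL-1B measured by AlphaLISA after 16 hr, decreased signal indicating inhibition.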
CtBP-E1A blk: qHTS Assay for Inhibitors of the CtBP/E1A Interaction | AlphaScreen GST-E1A/His-CtBP binding, 1536-well; stronger effect = lower value | 340,000 tested, 0.49% active | activity change, % (no concentration beside the values) | CtBP / adenovirus E1A interaction (AlphaScreen); in the data active = activity change below about -65%; inconclusive = mostly about -30% to -63%
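Homogeneous bead-based format: GST-tagged E1A captured on glutathione donor beads, His-tagged CtBP on nickel acceptor beads; compounds precede bead addition by 2 h at 37 °C.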
TDP1 cell noCPT: qHTS for Inhibitors of human tyrosyl-DNA phosphodiesterase 1 (TDP1): qHTS in cells in absence of CPT; DT40 Tdp1-/- hTDP1 cells, no CPT, ATP luminescence, 48 h; 420,000 tested, 15% active; Potency, µM (highest dose often 46.2 µM), for the others: at the top dose activity change, negative = growth inhibition, actives largely listed as inhibitors; note: potency is the fitted concentration of half-maximal effect; nearly all actives have a fitted effect of over 55% in size
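Readout: luminescence from CellTiter-Glo after 30 min in the dark at RT. Cells: DT40 Tdp1-/- with stable hTDP1, 400/well. Exposure: compounds alone, ≥48 hr, 37 °C.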
TDP1 inh: qHTS Assay for Inhibitors of Tyrosyl-DNA Phosphodiesterase (TDP1); Potency, µM (top dose mostly 130 µM), inactives show at the top dose activity change, negative = inhibition, most hits filed as inhibitors; Tyrosyl-DNA phosphodiesterase 1 (Homo sapiens), Q9NUW8; 350,000 tested, 0.28% active; recombinant TDP1, AlphaScreen DNA substrate cleavage; note: potency is the fitted concentration of half-maximal effect; nearly all actives have a fitted effect of over 40% in size
Target sequence (Q9NUW8 whole entry, looked up): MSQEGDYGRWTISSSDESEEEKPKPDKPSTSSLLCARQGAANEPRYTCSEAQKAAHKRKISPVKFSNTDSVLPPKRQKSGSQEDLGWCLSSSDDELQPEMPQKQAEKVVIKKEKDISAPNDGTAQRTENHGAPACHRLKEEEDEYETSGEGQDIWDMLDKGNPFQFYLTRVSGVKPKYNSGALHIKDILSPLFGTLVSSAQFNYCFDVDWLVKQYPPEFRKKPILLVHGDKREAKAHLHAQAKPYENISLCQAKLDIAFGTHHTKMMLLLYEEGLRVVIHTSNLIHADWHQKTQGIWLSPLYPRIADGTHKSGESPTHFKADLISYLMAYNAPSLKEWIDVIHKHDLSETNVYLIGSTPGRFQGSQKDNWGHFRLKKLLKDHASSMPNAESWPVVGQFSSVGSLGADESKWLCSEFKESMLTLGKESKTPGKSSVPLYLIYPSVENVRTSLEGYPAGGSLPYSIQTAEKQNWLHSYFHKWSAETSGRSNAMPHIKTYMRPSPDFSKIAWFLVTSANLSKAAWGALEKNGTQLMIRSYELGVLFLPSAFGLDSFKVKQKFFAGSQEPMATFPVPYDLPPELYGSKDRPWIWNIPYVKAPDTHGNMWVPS
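Recombinant human Tdp1 (E. coli-expressed, 1 nM final) preincubated with compounds 15 min at room temperature, then 5'-biotin/3'-phosphotyrosine-FITC DNA substrate (15 nM final) added for 5 min. AlphaScreen beads (10 ug/ml final) added 10 min; cleavage lowers signal.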
* hit, by the source's call; ? = inconclusive; . = no result given; [ ] = another dose, or the depositor's remark. A selection: hits, their analogues and other compounds. The true share with any hit is near 18%. Unless noted, calls come from the whole dose curve; as a rule, active = well fitted curve in the direction sought with a large enough effect; inconclusive = small, poorly fitted or top-dose-only effect, or another doubt; inactive = no such curve, though single readings can be large; an effect the other way counts as inactive or inconclusive. % is set by controls: 0 for no effect and ±100 for the full control effect.

SMILES	TDP1 cell CPT	Six1-Eya2 inh	IL-1B inflam inh	CtBP-E1A blk	TDP1 cell noCPT	TDP1 inh
Cn1c(=O)c2c(-c3ccccc3)n(-c3ccccc3)cc2n(C)c1=O	3.66µM*	-5.0	22.1	-2.1	4.61µM*	.
C/C(=N\Nc1nc2ccccc2s1)c1cccs1	?	-11.3	-83.3*	-7.0	?	-1.9%
Nc1cccc(-c2cn3cccnc3n2)c1	20.6µM*	?	6.4	2.5	?	-1.3%
O=[N+]([O-])c1cc(-c2nc(-c3ccncc3)no2)ccc1Cl	10.3µM*	0.6	-117.9*	1.5	?	0.0%
COc1ccc2cc3cc(C(=O)Nc4ccccc4N4CCN(C)CC4)oc3nc2c1	4.61µM*	-1.9	-95.6*	-0.7	4.61µM*	1.0%
Cc1ccccc1-n1c(SCc2c(C)noc2C)nnc1-c1cccnc1	-18.5%	-1.6	0.1	-0.9	-28.2%	5.2%
Cc1ccccc1CC(=O)Nc1ccon1	-22.2%	-4.3	4.6	-1.2	0.8%	2.3%
Cc1nc(Nc2nc(-c3ccccc3)cc(=O)[nH]2)nc2ccccc12	20.6µM*	-29.1	-64.5*	-10.6	16.4µM*	.
COc1ccccc1N1CCN(C(=O)c2cc(C(C)(C)C)oc2C)CC1	?	-8.3	-59.9*	-13.1	20.6µM*	-2.6%
Nc1ccc2nc(-c3ccccc3)[nH]c2c1	?	-2.3	-2.3	-14.8	?	8.2%
Cn1c(=O)c2c(-c3ccccc3)n(-n3cnnc3)cc2n(C)c1=O	25.9µM*	-4.4	-16.6	-4.0	?	5.2%
CCc1ccc2c(c1)[C@]1(C(=O)N2)[C@@H]2C(=O)N(Cc3ccccc3)C(=O)[C@@H]2[C@@H]2CCCN21	?	-7.0	-13.8	-6.1	?	9.8%
Cc1cccc2cc(CN(C(=O)c3ccc(C(F)(F)F)cc3)C3CC3)c(N3CCC(O)CC3)nc12	-4.0%[9.04 µM]	.	.	.	?	.
O=S(=O)(Cc1cc(-c2ccccc2)no1)c1ccccc1	-14.7%	2.8	-9.9	0.0	-10.3%	1.2%
CC(Nc1nc(-c2ccc(Cl)cc2)cs1)c1nc2cc(Cl)c(N3CCCCC3)cc2n1CCOCCO (stereo not drawn)	16.4µM*	-5.0	-28.9	?	14.6µM*	.
CCC/C=C(\CCC)C(NC(=O)c1ccc(C(=O)OC)cc1)c1ccc(C(=O)OC)cc1 (stereo not drawn)	9.2µM*	0.5	32.5	8.4	7.31µM*	0.3%
O=C(CSc1ccc2ccccc2c1)Nc1nc2ccccc2[nH]1	-29.9%	4.0	26.1	9.0	?	0.0%
CCOC(=O)c1ccc(NS(=O)(=O)c2ccc3[nH]c4c(c3c2)CCCCC4)cc1	.	.	.	.	.	7.4%
CCCCOc1ccc(S(=O)(=O)Nc2cc(OC)ccc2OC)cc1	?	-9.6	-75.2*	4.2	16.4µM*	2.0%
N#Cc1ccsc1NC(=O)CN1CCN(c2ccccc2O)CC1	9.7%	-12.2	12.3	-1.5	7.3%	4.6%
CC1(C(=O)N2CCC(CC3CC(c4ccc(Cl)cc4)=NO3)(C(=O)NCC3CCCCC3)CC2)CC1 (stereo not drawn)	?	10.9	?	2.9	?	.
COC(=O)c1ccc(C(=O)OC)c(NC(=O)CN(C)Cc2cccc(Cl)c2Cl)c1	?	16.7	19.6	1.2	?	5.3%
Cc1ccc(NC(=O)CN2C(=O)S/C(=C\c3cccn3-c3cccc(C(=O)O)c3)C2=O)cc1C	0.2%	-3.8	6.6	2.5	-8.8%	.
COc1cc(/C=C2/SC(=S)N(CC(=O)NC(C)(C)C)C2=O)cc(OC)c1OC	?	-8.4	?	11.9	?	3.1%
CSc1ccc(Cn2c(C)c(C(=O)NCc3ccc4c(c3)OCCO4)sc2=O)cc1	?	-16.1	-29.6	-11.9	?	.
SMILES	TDP1 cell CPT	Six1-Eya2 inh	IL-1B inflam inh	CtBP-E1A blk	TDP1 cell noCPT	TDP1 inh
CCOc1ccc(C(N)=O)cc1OC	5.8%	-1.8	1.9	-4.8	-11.9%	2.3%
COc1cccc(-c2ccc3ncnc(NC4CC4)c3c2)c1	16.4µM*	.	.	.	11.6µM*	.
Cc1ccc2c(c1)cc(C(=O)N1CCN(c3ccccn3)CC1)n2C	-4.1%	11.6	39.7	3.0	?	.
Cc1ccc(C(=O)OCC(=O)c2ccc(CC(=O)N3CCOCC3)s2)c(C)c1	-16.1%	-18.4	8.0	1.7	-3.7%	50.1µM*
Cc1ccc(CNS(=O)(=O)c2c(C)nc3sc(C)cn3c2=O)cc1	?	.	.	.	-26.3%	2.6%
CCc1nc(N2CCN(C(=O)c3ccccc3)CC2)c(C#N)c2c1COC(C)(C)C2	18.4µM*	-1.0	0.0	-7.5	14.6µM*	4.9%
Cc1ccc(-c2nc3sc(CCNC(=O)c4ccc(Br)o4)c(C)n3n2)cc1	?	.	.	.	29.1µM*	7.8%
CCOC(=O)c1c(S(=O)(=O)N2CCC(C(=O)N3CCN(c4cc(C)ccc4C)CC3)CC2)c(C)n(C)c1C	?	.	.	.	23.1µM*	10.3%
CCC(=O)C1CCCN(C(=O)CCc2nnc(C3(c4ccc(Cl)cc4)CCC3)o2)C1 (stereo not drawn)	23.1µM*	24.1	0.7	0.0	?	6.4%
O=C(Nc1ccccn1)C(c1ccccc1)c1ccccc1	14.6µM*	-7.1	32.7	-4.0	20.6µM*	.
COc1ccc(CCNC(=O)c2cc3c(=O)n4cccc(C)c4nc3n(Cc3ccco3)c2=N)cc1OC	?	19.3	9.8	1.9	25.9µM*	5.9%
COc1ccc(-c2cc3nc(C)cc(NCCO)n3n2)cc1	-34.3%	-14.9	-23.0	8.3	-5.0%	1.1%
CCOc1ccc(S(=O)(=O)N2CCN(c3cc(Cl)ccc3Cl)CC2)c2ccccc12	.	.	.	.	.	-3.2%
O=C(NCC1CCCO1)C1CCN(c2ccc(S(=O)(=O)N3CCCC3)cc2)CC1 (stereo not drawn)	-3.6%	3.0	11.0	-3.8	-22.3%	1.1%
CCOc1ccc(NC2=C(OC)C(=O)c3ccccc3C2=O)cc1	20.6µM*	-74.9*	-83.3*	?	?	11.8%
